Test results: PubChem BioAssay (EPA / NIEHS)
Active and inactive are the calls of the source. Rule for the calls: active = hit-call score of the fitted dose curve at least 0.9, where 1 is the maximum; inactive = score below 0.9.

Assays:
[1] = BSK_hDFCGF_SRB: Viability Assessment in the BioMAP Diversity Plus: hDFCGF Assay (AID 2283061); settings: primary human foreskin fibroblasts;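 note: cells exposed to compound for 24 h before the read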
How it was run: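 SRB-based viability read on primary human skin fibroblasts at 24 h: TCA fixation, 0.1% dye, 560 nm. Gain or loss of signal is fitted against the DMSO negative control.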

[2] = read-out: TIMP metallopeptidase inhibitor 1 (TIMP1), TIMP1 (gene 7076); test: BSK_hDFCGF_TIMP1: BioMAP Diversity Plus: hDFCGF Assay for TIMP metallopeptidase inhibitor 1 (TIMP1) Biomarker Activity (AID 2283062); settings: primary human foreskin fibroblasts; actives raise or lower the signal
How it was run: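 Bidirectional curve fitting against DMSO baseline yielded this endpoint, based on ELISA detection of TIMP-1 in primary human foreskin fibroblasts exposed to compound for 24 h.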

[3] = read-out: Monokine induced gamma interferon (MIG), CXCL9 (gene 4283); test: BSK_hDFCGF_MIG: BioMAP Diversity Plus: hDFCGF Assay for Monokine induced gamma interferon (MIG) Biomarker Activity (AID 2283063); settings: primary human foreskin fibroblasts; actives raise or lower the signal
How it was run: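 Endpoint derived by bidirectional fitting relative to DMSO; MIG quantified via ELISA in primary human foreskin fibroblasts harvested 24 h after dosing.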

[4] = read-out: Vascular cell adhesion molecule 1 (VCAM1), VCAM1 (gene 7412); test: BSK_hDFCGF_VCAM1: BioMAP Diversity Plus: hDFCGF Assay for Vascular cell adhesion molecule 1 (VCAM1) Biomarker Activity (AID 2283065); settings: primary human foreskin fibroblasts; actives raise or lower the signal;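 for AC50: VCAM-1 protein level quantified by ELISA after 24 h chemical exposure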
How it was run: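 Measured after 24 h chemical treatment of primary human skin fibroblasts, VCAM-1 was detected by ELISA and concentration-response analysed in both directions versus DMSO vehicle.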

[5] = read-out: Plasminogen activator inhibitor-1 (PAI1), SERPINE1 (gene 5054); test: BSK_hDFCGF_PAI1: BioMAP Diversity Plus: hDFCGF Assay for Plasminogen activator inhibitor-1 (PAI1) Biomarker Activity (AID 2283066); settings: primary human foreskin fibroblasts; actives raise or lower the signal
How it was run: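 Primary dermal fibroblasts (human foreskin), hDFCGF system; compound 24 h; PAI-1 by ELISA; bidirectional fit vs DMSO control.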

[6] = read-out: Intercellular Adhesion Molecule 1 (ICAM1), ICAM1 (gene 3383); test: BSK_KF3CT_ICAM1: BioMAP Diversity Plus: KF3CT Assay for Intercellular Adhesion Molecule 1 (ICAM1) Biomarker Activity (AID 2283067); settings: primary human keratinocytes with fibroblasts; actives raise or lower the signal
How it was run: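 Bidirectional curve fitting against a DMSO baseline was applied to ICAM-1 ELISA signal from primary human skin co-cultures harvested 24 h after treatment, with SRB staining of parallel wells for overt cytotoxicity.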

[7] = read-out: Interferon-gamma inducible Protein 10 (IP10), CXCL10 (gene 3627); test: BSK_KF3CT_IP10: BioMAP Diversity Plus: KF3CT Assay for Interferon-gamma inducible Protein 10 (IP10) Biomarker Activity (AID 2283068); settings: primary human keratinocytes with fibroblasts; actives raise or lower the signal
How it was run: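 ELISA read-out of IP-10 after 24 h chemical dosing of human skin primary co-culture (keratinocytes, foreskin fibroblasts). Gain or loss of signal relative to DMSO, bidirectional curve fit.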

[8] = BSK_KF3CT_SRB: Viability Assessment in the BioMAP Diversity Plus: KF3CT Assay (AID 2283069); settings: primary human keratinocytes with fibroblasts;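 note: total protein by sulforhodamine B staining as a cytotoxicity measure; read 24 h after compound addition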
How it was run: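 Human primary keratinocyte plus foreskin fibroblast co-culture exposed to chemicals for 24 h. Total protein measured by 0.1% sulforhodamine B staining after 10% TCA fixation, read at 560 nm; bidirectional fitting versus DMSO baseline.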

[9] = read-out: Interleukin-1 alpha (IL1a), IL1A (gene 3552); test: BSK_KF3CT_IL1a: BioMAP Diversity Plus: KF3CT Assay for Interleukin-1 alpha (IL1a) Biomarker Activity (AID 2283070); settings: primary human keratinocytes with fibroblasts; actives raise or lower the signal
How it was run: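 Human keratinocyte plus foreskin fibroblast primary co-culture, sampled 24 h after chemical dosing. IL-1a measured by ELISA; responses fitted bidirectionally against DMSO baseline (negative control), so gain or loss of signal both count.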

[10] = read-out: TIMP metallopeptidase inhibitor 2 (TIMP2), TIMP2 (gene 7077); test: BSK_KF3CT_TIMP2: BioMAP Diversity Plus: KF3CT Assay for TIMP metallopeptidase inhibitor 2 (TIMP2) Biomarker Activity (AID 2283071); settings: primary human keratinocytes with fibroblasts; actives raise or lower the signal
How it was run: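 Cells: human keratinocytes co-cultured with foreskin fibroblasts. Treat with chemical, 24 h. Measure TIMP-2 by ELISA; fit curves bidirectionally vs DMSO baseline.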

[11] = read-out: Transforming growth factor beta 1 (TGFb1), TGFB1 (gene 7040); test: BSK_KF3CT_TGFb1: BioMAP Diversity Plus: KF3CT Assay for Transforming growth factor beta 1 (TGFb1) Biomarker Activity (AID 2283072); settings: primary human keratinocytes with fibroblasts; actives raise or lower the signal
How it was run: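 Primary human skin cells (keratinocytes, foreskin fibroblasts) were co-cultured, exposed to test chemical and sampled at 24 h. TGF-b1 levels were measured by ELISA and fitted bidirectionally relative to DMSO.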

[12] = read-out: C-C motif chemokine 2 (Homo sapiens) (UniProt P13500); test: BSK_KF3CT_MCP1: BioMAP Diversity Plus: KF3CT Assay for Monocyte Chemoattractant Protein 1 (MCP1/CCL2) Biomarker Activity (AID 2283073); settings: primary human keratinocytes with fibroblasts; actives raise or lower the signal
How it was run: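 Biomarker MCP-1 is measured by ELISA in primary human keratinocytes co-cultured with foreskin fibroblasts, 24 h after chemical treatment; DMSO serves as the negative control and activity baseline.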

[13] = read-out: Matrix Metallopeptidase 9 (MMP9), MMP9 (gene 4318); test: BSK_KF3CT_MMP9: BioMAP Diversity Plus: KF3CT Assay for Matrix Metallopeptidase 9 (MMP9) Biomarker Activity (AID 2283074); settings: primary human keratinocytes with fibroblasts; actives raise or lower the signal;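 for AC50: MMP9 protein level quantified by ELISA in the co-culture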
How it was run: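 Keratinocyte plus foreskin fibroblast human primary skin co-culture was dosed with chemical and MMP-9 was quantified by ELISA 24 h later. Bidirectional curve fitting used DMSO as negative control and activity baseline.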

[14] = read-out: urokinase plasminogen activator (uPA), PLAU (gene 5328); test: BSK_KF3CT_uPA: BioMAP Diversity Plus: KF3CT Assay for urokinase plasminogen activator (uPA) Biomarker Activity (AID 2283075); settings: primary human keratinocytes with fibroblasts; actives raise or lower the signal
How it was run: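 Human keratinocyte plus foreskin fibroblast primary co-culture exposed to chemical for 24 h. uPA levels were quantified by ELISA, and activity was fitted bidirectionally against a DMSO negative-control baseline.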

CD40, CD40 (gene 958) = test: BSK_LPS_CD40: BioMAP Diversity Plus: LPS Assay for CD40 Biomarker Activity (AID 2283076); settings: primary human HUVEC with PBMC; actives raise or lower the signal
How it was run: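 Using a multiplexed primary human co-culture (umbilical vein endothelium plus PBMC), CD40 was read by ELISA 24 h after dosing, with cytotoxicity tracked by sulforhodamine B staining of parallel cultures and activity fitted bidirectionally versus DMSO.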

[15] = read-out: E-selectin (Homo sapiens) (UniProt P16581); test: BSK_LPS_Eselectin: BioMAP Diversity Plus: LPS Assay for Eselectin Biomarker Activity (AID 2283077); settings: primary human HUVEC with PBMC; actives raise or lower the signal
How it was run: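 Dose chemical onto LPS-driven HUVEC/PBMC co-culture; after 24 h, run ELISA for E-selectin; fit up- and down-going responses relative to DMSO control.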

[16] = read-out: Interleukin-8 (IL8), CXCL8 (gene 3576); test: BSK_LPS_IL8: BioMAP Diversity Plus: LPS Assay for Interleukin-8 (IL8) Biomarker Activity (AID 2283078); settings: primary human HUVEC with PBMC; actives raise or lower the signal
How it was run: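 In this LPS system, chemical-treated human umbilical vein endothelium/PBMC co-cultures were harvested at 24 h for IL-8 ELISA.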

[17] = BSK_LPS_SRB: Viability Assessment in the BioMAP Diversity Plus: LPS Assay (AID 2283079); settings: primary human HUVEC with PBMC;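 note: total protein by sulforhodamine B absorbance as a cytotoxicity measure; measured one day after compound addition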
How it was run: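 Cytotoxicity endpoint in human endothelial–PBMC co-culture: 24 h exposure, then SRB (0.1%) staining, 560 nm read.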

[18] = read-out: Interleukin-1 alpha (IL1a), IL1A (gene 3552); test: BSK_LPS_IL1a: BioMAP Diversity Plus: LPS Assay for Interleukin-1 alpha (IL1a) Biomarker Activity (AID 2283080); settings: primary human HUVEC with PBMC; actives raise or lower the signal
How it was run: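 Primary human HUVEC and PBMC co-culture stimulated with LPS is dosed and harvested at 24 h. Both increases and decreases in ELISA-measured IL-1a are scored relative to DMSO.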

Measured: AC50

E-selectin (Homo sapiens), sequence (P16581 whole entry, looked up): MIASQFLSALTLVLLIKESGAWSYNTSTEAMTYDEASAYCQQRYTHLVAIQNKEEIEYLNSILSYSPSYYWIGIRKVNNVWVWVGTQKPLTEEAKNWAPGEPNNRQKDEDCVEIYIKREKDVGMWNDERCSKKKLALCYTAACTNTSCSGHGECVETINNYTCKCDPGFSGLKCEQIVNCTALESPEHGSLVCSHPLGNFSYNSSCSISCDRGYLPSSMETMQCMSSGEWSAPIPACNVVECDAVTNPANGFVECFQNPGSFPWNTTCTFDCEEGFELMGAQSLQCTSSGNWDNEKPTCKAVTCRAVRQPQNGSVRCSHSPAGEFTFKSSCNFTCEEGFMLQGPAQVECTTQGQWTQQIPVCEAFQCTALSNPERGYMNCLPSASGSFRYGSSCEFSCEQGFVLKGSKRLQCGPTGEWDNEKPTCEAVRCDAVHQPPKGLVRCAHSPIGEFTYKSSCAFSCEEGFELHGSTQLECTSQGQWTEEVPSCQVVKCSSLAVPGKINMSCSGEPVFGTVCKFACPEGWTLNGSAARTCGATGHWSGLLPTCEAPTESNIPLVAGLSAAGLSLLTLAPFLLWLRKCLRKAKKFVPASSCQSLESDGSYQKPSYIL

CCCCC(CC)C(=O)OCCOCCOCCOC(=O)C(CC)CCCC (configuration not stated)
active: [16] 15.7 µM
inactive: all other assays above

Cc1nccn1-c1ccc(Sc2cccc(C3(C(N)=O)CCOCC3)c2)cc1
active: [2] 2.1 µM | [3] 6.44 µM | [4] 3.25 µM | [13] 20 µM
inactive: all other assays above

CCCCCCCCCCCCCCCCOS(=O)(=O)O
active: [1] 13.7 µM | [2] 18.2 µM | [3] 13.1 µM | [4] 5.95 µM | [5] 9.1 µM | [6] 14.9 µM | [7] 11.9 µM | [8] 15.8 µM | [9] 15.6 µM | [10] 19.5 µM | [11] 17.4 µM | [12] 16.8 µM | [13] 18.5 µM | [14] 15.6 µM
inactive: CD40, CD40 (gene 958) | [15] | [16] | [17] | [18]
